This passage reports sensor-assay potency score (higher = more potent) results from the OligoGym collection.
Also: reference of the scale not given here.

The first test deals with NR4A3. The test is described as follows: pooled miR-30 sensor sort-seq; sequence = guide strand. As to conditions: shRNA.
ATCGACAGTACTGACATCGGTT registered a sensor-assay potency score (higher = more potent) of -0.324.

Sequence TTGCATAGCTCTTCGACTCTCT gave a sensor-assay potency score (higher = more potent) of 0.177.

TCTTGTTGCATAGCTCTTCGAC showed a sensor-assay potency score (higher = more potent) of -0.437.

As to TAAGTAATGTCTGATCTTCTTT, the sensor-assay potency score (higher = more potent) is -0.546.

The sequence TATCTGTACGGACAACTTCTTT had a sensor-assay potency score (higher = more potent) of -1.

Consider TTGAAGTACATGGAGGTGCTGG, for which the sensor-assay potency score (higher = more potent) was -0.481.

Sequence TCCAACACTGAGACACTTCTGA returned a sensor-assay potency score (higher = more potent) of -0.139.

Consider TGGTCTTTTAAACTGCTTGTGA, for which the sensor-assay potency score (higher = more potent) is -0.937.

As for TAAACTGCTTGTGATCTTGTTG, the sensor-assay potency score (higher = more potent) was -0.255.

With TTTTTCTGCACTGTTCTCTTGA, the sensor-assay potency score (higher = more potent) is 0.598.

TAATGTCTGATCTTCTTTGGGG: the sensor-assay potency score (higher = more potent) stood at 0.115.

For the next test, the target named is NRGN. The description is as above. As to conditions: shRNA.
TATCTTCTTCCGCGCCATGTGG returned a sensor-assay potency score (higher = more potent) of -1.11.

TCGTCGTCCGGCTTGGAGCAGG came in with a sensor-assay potency score (higher = more potent) of -0.878.

TCTTTATCTTCTTCCGCGCCAT showed a sensor-assay potency score (higher = more potent) of -0.595.

For the sequence TCTAGAATGTCGTCGTCCGGCT, the sensor-assay potency score (higher = more potent) was -0.833.

Turning to TTTGCATAAACAAGAGAGCTGG, the sensor-assay potency score (higher = more potent) is -0.297.

Sequence TTTCTTTAAGTGAGTGTGCTTG came in with a sensor-assay potency score (higher = more potent) of -0.361.

Sequence TTTAGCTGCGCACAGAACGAAA had a sensor-assay potency score (higher = more potent) of -1.54.

Take TTGCATAAACAAGAGAGCTGGA: the sensor-assay potency score (higher = more potent) was 0.0661.

The sequence TTTATCTTCTTCCGCGCCATGT showed a sensor-assay potency score (higher = more potent) of -1.14.

In turn, TAGAATGTCGTCGTCCGGCTTG returned a sensor-assay potency score (higher = more potent) of -0.236.

TATTGTTCACATTCCAACCCAG: the sensor-assay potency score (higher = more potent) is -0.138.

TGTCTAGAATGTCGTCGTCCGG displayed a sensor-assay potency score (higher = more potent) of -1.75.
